Experimental data reported in PubChem BioAssay AID1159580 (chemical genetic matrix, 2015).
Hit rate of the full screen: of about 5,500 compounds, about 2,000 (36%) were called active. Not shown: some 18% with an inconclusive outcome. No stated cut-off is given here; in the data, active means normalized growth mostly below about 0.91 (no sharp cut-off); inconclusive means no clear call, values can overlap the other calls; inactive means mostly above about 0.92. The list shows a part of the results.

Test: chemical genetic growth profiling, strain panel (AID 1159580);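 further: tested at 20 µM; growth read once vehicle control cultures reached saturation at 30 °C; 1 = growth at the plate median or of vehicle wells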
Conditions: S. cerevisiae deletion strains, growth OD

Measured: normalized growth

COc1ccc(-c2cc(=O)c3c(OC)c(OC)c(OC)c(OC)c3o2)cc1OC
inactive: locus YAL021C, strain ccr4, stronger effect = lower value 1 | locus YAL026C, strain drs2, stronger effect = lower value 1 | locus YAL030W, strain snc1, stronger effect = lower value 0.999 | locus YBL061C, strain skt5, stronger effect = lower value 1 | locus YBR009C, strain hhf1, stronger effect = lower value 1.02 | locus YBR023C, strain chs3, stronger effect = lower value 1.01 | locus YBR171W, strain sec66, stronger effect = lower value 1 | locus YBR231C, strain swc5, stronger effect = lower value 0.997 | locus YBR279W, strain paf1, stronger effect = lower value 0.998 | locus YCL011C, strain gbp2, stronger effect = lower value 0.988 | locus YCL016C, strain dcc1, stronger effect = lower value 0.993 | locus YCL069W, strain vba3, stronger effect = lower value 1.02 | locus YCR088W, strain abp1, stronger effect = lower value 0.996 | locus YDL005C, strain med2, stronger effect = lower value 1 | locus YDL040C, strain nat1, stronger effect = lower value 0.999 | locus YDR001C, strain nth1, stronger effect = lower value 0.991 | locus YDR069C, strain doa4, stronger effect = lower value 1.01 | locus YDR137W, strain rgp1, stronger effect = lower value 1.03 | locus YDR159W, strain sac3, stronger effect = lower value 0.96 | locus YDR195W, strain ref2 0.952 | locus YDR297W, strain sur2, stronger effect = lower value 0.986 | locus YDR334W, strain swr1, stronger effect = lower value 1.01 | locus YDR335W, strain msn5, stronger effect = lower value 1.02 | locus YDR392W, strain spt3, stronger effect = lower value 1.01 | locus YEL003W, strain gim4, stronger effect = lower value 1.01 | locus YEL037C, strain rad23, stronger effect = lower value 0.997 | locus YEL061C, strain CIN8 (second series), stronger effect = lower value 0.999 | locus YER015W, strain faa2, stronger effect = lower value 0.992 | locus YER016W, strain bim1, stronger effect = lower value 0.993 | locus YER111C, strain swi4, stronger effect = lower value 1 | locus YER155C, strain BEM2 (second series), stronger effect = lower value 0.996 | locus YFR010W, strain ubp6, stronger effect = lower value 1.02 | locus YGL167C, strain pmr1, stronger effect = lower value 1.01 | locus YGL173C, strain kem1, stronger effect = lower value 1.01 | locus YGL227W, strain vid30, stronger effect = lower value 0.985 | locus YGL240W, strain doc1, stronger effect = lower value 0.994 | locus YGL253W, strain hxk2, stronger effect = lower value 0.994 | locus YHR013C, strain ard1, stronger effect = lower value 0.973 | locus YHR027C, strain rpn1, stronger effect = lower value 1 | locus YHR030C, strain SLT2, stronger effect = lower value 1.01 | locus YHR079C, strain IRE1, stronger effect = lower value 1.01 | locus YHR142W, strain chs7, stronger effect = lower value 1.01 | locus YJL092W, strain hpr5, stronger effect = lower value 0.996 | locus YJL095W, strain BCK1 (second series), stronger effect = lower value 0.992 | locus YJL095W, strain BCK1, stronger effect = lower value 0.963 | locus YJL115W, strain asf1, stronger effect = lower value 0.988 | locus YJL129C, strain trk1, stronger effect = lower value 1.01 | locus YJL154C, strain vps35, stronger effect = lower value 0.983 | locus YJL164C, strain tpk1, stronger effect = lower value 1 | locus YJL166W, strain qcr8, stronger effect = lower value 0.998 | locus YJR066W, strain TOR1, stronger effect = lower value 0.976 | locus YKL160W, strain elf1, stronger effect = lower value 0.997 | locus YKR026C, strain gcn3, stronger effect = lower value 0.997 | locus YKR091W, strain srl3, stronger effect = lower value 0.996 | locus YLL001W, strain dnm1, stronger effect = lower value 0.996 | locus YLL026W, stronger effect = lower value 0.991 | locus YLL041C, strain sdh2, stronger effect = lower value 0.991 | locus YLR027C, strain aat2, stronger effect = lower value 1 | locus YLR113W, strain HOG1, stronger effect = lower value 0.941 | locus YLR221C, strain rsa3, stronger effect = lower value 0.996 | locus YLR258W, strain gsy2, stronger effect = lower value 1.01 | locus YLR262C, strain YPT6 (second series), stronger effect = lower value 1.04 | locus YLR320W, strain mms22, stronger effect = lower value 1 | locus YLR342W, strain FKS1, stronger effect = lower value 0.998 | locus YLR357W, strain rsc2, stronger effect = lower value 0.957 | locus YLR370C, strain arc18, stronger effect = lower value 0.988 | locus YLR384C, strain iki3, stronger effect = lower value 0.981 | locus YML120C, strain ndi1, stronger effect = lower value 1.01 | locus YMR058W, strain fet3, stronger effect = lower value 0.995 | locus YMR125W, strain sto1, stronger effect = lower value 1 | locus YMR129W, stronger effect = lower value 0.994 | locus YMR205C, strain PFK2, stronger effect = lower value 1.02 | locus YMR231W, strain pep5, stronger effect = lower value 1 | locus YNL071W, strain lat1, stronger effect = lower value 0.998 | locus YNL183C, strain NPR1, stronger effect = lower value 0.926 | locus YNL209W, strain ssb2, stronger effect = lower value 1 | locus YNL248C, strain rpa49, stronger effect = lower value 0.995 | locus YNL322C, strain KRE1 (second series), stronger effect = lower value 0.994 | locus YNR049C, strain mso1, stronger effect = lower value 1.01 | locus YOR001W, strain rrp6, stronger effect = lower value 0.982 | locus YOR070C, strain gyp1, stronger effect = lower value 0.988 | locus YOR080W, strain dia2, stronger effect = lower value 0.989 | locus YOR083W, strain WHI5, stronger effect = lower value 1 | locus YOR106W, strain vam3, stronger effect = lower value 1.01 | locus YOR231W, strain MKK1, stronger effect = lower value 1.02 | locus YOR265W, strain rbl2, stronger effect = lower value 1.02 | locus YOR270C, strain vph1, stronger effect = lower value 1.07 | locus YOR290C, strain snf2, stronger effect = lower value 0.988 | locus YPL051W, strain arl3, stronger effect = lower value 0.974 | locus YPL078C, strain atp4, stronger effect = lower value 0.985 | locus YPL106C, strain sse1, stronger effect = lower value 0.962 | locus YPL240C, strain hsp82, stronger effect = lower value 1 | locus YPL256C, strain CLN2, stronger effect = lower value 0.991
